Several values for one entry are separate records, joined by “and”; a condition that tells them apart may be missing. Equal values may be shown once. Results filed as inconclusive are left out. Where a call stands in place of a potency, no number is given. Activity calls are given as the source filed them. Unless noted, calls follow the shape of the dose curve; as a rule, active = well fitted curve in the direction sought with a large enough effect; inconclusive = small, poorly fitted or top-dose-only effect, or another doubt; inactive = no such curve, though single readings can be large; an effect the other way counts as inactive or inconclusive.
What was measured:
[1] = Cell Viability - SK-N-SH (AID 435; calls by dose curve;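 also: potency is read from the fitted curve at half-maximal effect; compound exposure lasted 40 h at 37 °C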); conditions: SK-N-SH neuroblastoma cell viability qHTS
In short: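 Luminescent ATP signal served as the viability read-out after 40 hours of compound treatment of human neuroblastoma SK-N-SH cells. Concentration-response data, scaled between DMSO and 100 uM tamoxifen, gave AC50 values by standard Hill modeling.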

[2] = Cell Viability - Renal Proximal Tubule (AID 545); conditions: renal proximal tubule cells viability; series mostly up to 91.7 µM; also: nearly all actives have a fitted effect of over 40% in size
In short: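 Luminescent ATP signal (CellTiter-Glo) served as the viability read-out after 40 hr compound exposure of freshly isolated rat proximal tubule cells at 37 °C. Concentration-dependent ATP loss was fitted with the Hill equation to give AC50.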

[3] = Cellular Toxicity (caspase-3) HepG2 (AID 654); conditions: HepG2 caspase-3 activation, luminescence, 0% = DMSO only, 100% = tamoxifen; series mostly up to 92.2 µM;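 also: cells exposed to compound for 16 hours before reading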
In short: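 Concentration-response AC50 values reflect caspase-3/7 induction in HepG2 cells after 16 hours of compound exposure, quantified by luminescence from liberated aminoluciferin and referenced to 100 uM tamoxifen as full stimulation.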

[4] = Cellular Toxicity (caspase-3) SK-N-SH (AID 661); conditions: SK-N-SH caspase-3 activation, qHTS; series mostly up to 91.7 µM
In short: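 Apoptosis readout in SK-N-SH neuroblastoma: Caspase-Glo 3/7 luminescence following 16 hr treatment in complete culture medium. Normalization used DMSO and 10 uM staurosporine controls.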

[5] = target: Cytochrome P450 3A4 (Homo sapiens) (UniProt P08684); experiment: qHTS Assay for Inhibitors and Substrates of Cytochrome P450 3A4 (AID 884); conditions: recombinant CYP3A4, Luciferin-PPXE luminescence; series mostly up to 57.1 µM; also: nearly all actives have a fitted effect of over 50% in size; also: potency is read from the fitted curve at half-maximal effect
Cytochrome P450 3A4 (Homo sapiens), sequence (P08684 whole entry, looked up): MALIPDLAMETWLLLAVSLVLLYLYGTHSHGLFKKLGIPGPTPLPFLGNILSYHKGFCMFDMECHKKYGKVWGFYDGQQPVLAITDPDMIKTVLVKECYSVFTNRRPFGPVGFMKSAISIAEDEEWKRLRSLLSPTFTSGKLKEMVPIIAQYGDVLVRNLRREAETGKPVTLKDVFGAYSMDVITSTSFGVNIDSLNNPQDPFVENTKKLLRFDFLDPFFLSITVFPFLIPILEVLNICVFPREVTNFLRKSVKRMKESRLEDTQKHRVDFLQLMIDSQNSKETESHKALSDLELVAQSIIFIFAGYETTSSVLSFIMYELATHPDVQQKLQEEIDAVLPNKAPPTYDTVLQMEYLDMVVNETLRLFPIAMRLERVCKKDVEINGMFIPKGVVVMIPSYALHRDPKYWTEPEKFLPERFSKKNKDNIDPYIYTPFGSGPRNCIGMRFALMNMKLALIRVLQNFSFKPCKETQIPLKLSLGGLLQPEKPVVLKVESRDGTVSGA
In short: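 Luminescent readout of luciferin produced by CYP3A4 (20 nM) dealkylation of Luciferin-PPXE, 25 uM (its KM). NADPH-driven reaction ran 60 min at RT after 10 min compound preincubation; data scaled to 57 uM ketoconazole as 100% inhibition.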

[6] = Cell Viability - LYMP2-004 (AID 966); conditions: LYMP2-004 lymphoblastoid cell viability, qHTS; series mostly up to 92.2 µM;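 also: cells exposed to compound for 24 h; nearly all actives have a fitted effect of over 65% in size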
In short: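 Viable-cell number estimated from ATP luminescence (CellTiter-Glo) in 2500 human lymphoblastoid cells/well after 24 hr at 37 C with compound. AC50 fitted to the standard Hill equation.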

[7] = Cell Viability - LYMP2-015 (AID 971); conditions: LYMP2-015 lymphoblastoid cell viability; series mostly up to 92.2 µM;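 also: cells exposed to compound for 24 h; nearly all actives have a fitted effect of over 55% in size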
In short: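 AC50 values reflect Hill-model fits of ATP-based luminescence (CellTiter-Glo) from a human lymphoblastoid line, 2500 cells/well, treated 24 hr at 37 C.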

[8] = Cell Viability - LYMP2-010 (AID 981); conditions: LYMP2-010 lymphoblastoid cell viability, qHTS; series mostly up to 92.2 µM;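 also: cells exposed to compound for 24 hours at 37 °C; nearly all actives have a fitted effect of over 55% in size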
In short: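 This 24 hr viability screen uses LYMP2-010 lymphoblastoid cells, quantifies ATP via luciferase luminescence, and derives AC50 from Hill fits of qHTS concentration-response data.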

[9] = Cell Viability - LYMP2-012 (AID 982); conditions: LYMP2-012 lymphoblastoid cell viability qHTS; series mostly up to 92.2 µM;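 also: cellular ATP by luciferase luminescence where a drop means cytotoxicity; cells exposed to compound for one day before reading; nearly all actives have a fitted effect of over 55% in size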
[10] = Cell Viability - LYMP2-018 (AID 985); conditions: LYMP2-018 lymphoblastoid cells, viability (qHTS); series mostly up to 92.2 µM; also: nearly all actives have a fitted effect of over 50% in size
In short: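 In this qHTS viability assay, cells are treated for 24 hr and cellular ATP is quantified by luciferase-based luminescence, with tetraoctylammonium bromide as positive control.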

[11] = Cell Viability - LYMP2-020 (AID 986); conditions: series mostly up to 92.2 µM;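 also: cells exposed to compound for 24 h at 37 °C; nearly all actives have a fitted effect of over 55% in size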
In short: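 Cells at 2500 per well receive a 24 hr compound exposure at 37 C. Viability is measured as ATP-dependent luciferase luminescence, with AC50 modeled from qHTS concentration-response curves.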

[12] = qHTS assay for small molecule agonists of retinoid X receptor alpha signaling (AID 588544; calls by dose curve); conditions: HEK293T RXRa-UAS-bla, beta-lactamase reporter, 18 h; 530 nm emission
[13] = target: Retinoic acid receptor RXR-alpha (Homo sapiens) (UniProt P19793); experiment: as above; conditions: HEK293T RXRa-UAS-bla, beta-lactamase reporter, 18 h; series mostly up to 76.7 µM
Retinoic acid receptor RXR-alpha (Homo sapiens), sequence (P19793 whole entry, looked up): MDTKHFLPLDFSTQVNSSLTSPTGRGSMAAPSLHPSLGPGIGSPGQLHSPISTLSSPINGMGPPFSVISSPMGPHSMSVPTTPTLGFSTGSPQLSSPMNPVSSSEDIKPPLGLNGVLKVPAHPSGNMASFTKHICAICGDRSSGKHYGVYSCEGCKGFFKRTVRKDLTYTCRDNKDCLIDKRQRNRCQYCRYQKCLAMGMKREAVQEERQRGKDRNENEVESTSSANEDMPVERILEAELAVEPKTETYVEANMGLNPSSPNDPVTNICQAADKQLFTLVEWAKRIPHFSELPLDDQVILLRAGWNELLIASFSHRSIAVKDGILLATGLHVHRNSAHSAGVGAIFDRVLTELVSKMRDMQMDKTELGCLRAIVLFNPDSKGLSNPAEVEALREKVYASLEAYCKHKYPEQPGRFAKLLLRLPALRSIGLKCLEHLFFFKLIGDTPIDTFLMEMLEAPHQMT

[14] = target: Thyroid hormone receptor beta (Homo sapiens) (UniProt P10828); experiment: qHTS assay for small molecule agonists of thyroid hormone receptor beta signaling (AID 588545; calls by dose curve); conditions: TR-UAS-bla GripTite HEK 293, beta-lactamase ratio, agonist mode, 18 h; series mostly up to 76.7 µM
Thyroid hormone receptor beta (Homo sapiens), sequence (P10828 whole entry, looked up): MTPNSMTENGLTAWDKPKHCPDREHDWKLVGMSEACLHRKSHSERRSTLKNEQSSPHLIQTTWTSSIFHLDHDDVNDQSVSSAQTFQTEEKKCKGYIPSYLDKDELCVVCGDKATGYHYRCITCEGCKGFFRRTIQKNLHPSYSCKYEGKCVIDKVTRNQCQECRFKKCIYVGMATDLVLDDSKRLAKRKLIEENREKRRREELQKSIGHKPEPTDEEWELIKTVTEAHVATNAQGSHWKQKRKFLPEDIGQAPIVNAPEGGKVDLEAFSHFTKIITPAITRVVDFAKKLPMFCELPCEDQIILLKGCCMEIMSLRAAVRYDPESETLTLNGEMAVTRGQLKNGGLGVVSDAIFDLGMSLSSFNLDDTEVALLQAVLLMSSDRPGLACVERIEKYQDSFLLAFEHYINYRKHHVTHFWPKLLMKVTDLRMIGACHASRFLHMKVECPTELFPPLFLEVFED
In short: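 TR-UAS-bla-GripTite HEK 293 cells in medium with 2% charcoal/dextran FBS, 0.1 mM NEAA and 1 mM sodium pyruvate were treated with titrated compounds for 18 hrs at 37 C. Beta-lactamase reporter was read with CCF4 dye (ex 405, em 460/530 nm); EC50 from Hill fits.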

[15] = qHTS assay for small molecule antagonists of retinoid X receptor alpha signaling (AID 588546; active = well fitted inhibition curve with a large enough effect in the signal ratio, with a control signal flat, not every such curve was filed as active; the % refers to the signal ratio;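 also: cells stimulated with 9-cis-retinoic acid as agonist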); conditions: HEK293T RXRa-UAS-bla, beta-lactamase ratio, antagonist mode; measured here: W530 green channel, cytotoxicity proxy
In short: (§1)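 Beta-lactamase reporter inhibition, read as CCF4 fluorescence ratio (ex 405, em 460/530 nm) after 2 h at RT. HEK293T UAS-bla cells, 2500/well, were stimulated with 9-cis-RA at 500 or 100 nM final alongside test compound for 18 h at 37 C.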

[16] = target: Retinoic acid receptor RXR-alpha (Homo sapiens) (UniProt P19793); experiment: as above; conditions: HEK293T RXRa-UAS-bla, beta-lactamase ratio, antagonist mode
In short: as §1

[17] = target: Voltage-gated inwardly rectifying potassium channel KCNH2 (Homo sapiens) (UniProt Q12809); experiment: qHTS Assay for Small Molecule Inhibitors of the Human hERG Channel Activity (AID 588834); conditions: U2OS BacMam hERG, FluxOR thallium flux fluorescence; series mostly up to 92.2 µM;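 also: top concentration of the series differs between compounds; lower thallium flux fluorescence means stronger hERG block; nearly all actives have a fitted effect of over 50% in size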
Voltage-gated inwardly rectifying potassium channel KCNH2 (Homo sapiens), sequence (Q12809 whole entry, looked up): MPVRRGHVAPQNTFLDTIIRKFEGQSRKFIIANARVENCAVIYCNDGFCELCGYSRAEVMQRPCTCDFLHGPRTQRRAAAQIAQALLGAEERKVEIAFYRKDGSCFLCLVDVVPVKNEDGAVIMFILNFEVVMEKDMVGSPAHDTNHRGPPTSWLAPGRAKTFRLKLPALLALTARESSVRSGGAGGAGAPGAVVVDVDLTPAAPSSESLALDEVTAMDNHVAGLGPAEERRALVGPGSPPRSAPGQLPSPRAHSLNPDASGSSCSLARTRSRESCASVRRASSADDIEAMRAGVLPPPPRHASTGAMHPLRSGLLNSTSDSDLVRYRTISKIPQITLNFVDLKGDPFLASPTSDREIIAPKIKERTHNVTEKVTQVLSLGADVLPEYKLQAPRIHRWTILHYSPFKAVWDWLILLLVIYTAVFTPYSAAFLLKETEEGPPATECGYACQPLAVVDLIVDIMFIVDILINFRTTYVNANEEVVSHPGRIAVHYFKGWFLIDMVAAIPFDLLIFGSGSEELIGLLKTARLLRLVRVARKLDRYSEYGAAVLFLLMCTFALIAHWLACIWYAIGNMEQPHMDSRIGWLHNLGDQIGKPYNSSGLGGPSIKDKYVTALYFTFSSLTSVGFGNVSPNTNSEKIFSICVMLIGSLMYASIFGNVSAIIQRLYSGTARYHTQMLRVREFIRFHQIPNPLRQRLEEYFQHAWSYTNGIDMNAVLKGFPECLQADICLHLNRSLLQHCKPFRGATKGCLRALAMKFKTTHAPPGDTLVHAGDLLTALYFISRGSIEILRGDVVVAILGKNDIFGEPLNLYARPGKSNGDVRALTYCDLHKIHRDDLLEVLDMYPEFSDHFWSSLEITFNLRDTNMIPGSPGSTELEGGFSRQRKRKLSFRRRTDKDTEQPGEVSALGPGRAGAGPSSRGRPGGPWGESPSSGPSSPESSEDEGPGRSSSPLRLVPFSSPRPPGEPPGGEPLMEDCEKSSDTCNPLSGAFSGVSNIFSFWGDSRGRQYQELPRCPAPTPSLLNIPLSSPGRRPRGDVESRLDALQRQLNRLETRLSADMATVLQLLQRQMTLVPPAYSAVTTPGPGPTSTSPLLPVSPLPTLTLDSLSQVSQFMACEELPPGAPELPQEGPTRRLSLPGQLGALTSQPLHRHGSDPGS
In short: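 Step 1: BacMam hERG transduction of U2OS, 4 hrs RT. Step 2: overnight 37 °C, plate 2000 cells/well, 4 hr. Step 3: FluxOR load, compound 10 min, stimulate, read fluorescence.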

[18] = target: Nuclear receptor ROR-gamma (Homo sapiens) (UniProt P51449); experiment: qHTS assay for small molecule antagonists of the retinoid-related orphan receptor gamma (ROR-gamma) signaling pathway (AID 651802); conditions: ROR-gamma antagonist cell reporter assay; series mostly up to 92.2 µM;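 also: CHO cells with doxycycline-induced ROR-gamma expression; luciferase reporter luminescence driven by ROR response element; nearly all actives have a fitted effect of over 60% in size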
Nuclear receptor ROR-gamma (Homo sapiens), sequence (P51449 whole entry, looked up): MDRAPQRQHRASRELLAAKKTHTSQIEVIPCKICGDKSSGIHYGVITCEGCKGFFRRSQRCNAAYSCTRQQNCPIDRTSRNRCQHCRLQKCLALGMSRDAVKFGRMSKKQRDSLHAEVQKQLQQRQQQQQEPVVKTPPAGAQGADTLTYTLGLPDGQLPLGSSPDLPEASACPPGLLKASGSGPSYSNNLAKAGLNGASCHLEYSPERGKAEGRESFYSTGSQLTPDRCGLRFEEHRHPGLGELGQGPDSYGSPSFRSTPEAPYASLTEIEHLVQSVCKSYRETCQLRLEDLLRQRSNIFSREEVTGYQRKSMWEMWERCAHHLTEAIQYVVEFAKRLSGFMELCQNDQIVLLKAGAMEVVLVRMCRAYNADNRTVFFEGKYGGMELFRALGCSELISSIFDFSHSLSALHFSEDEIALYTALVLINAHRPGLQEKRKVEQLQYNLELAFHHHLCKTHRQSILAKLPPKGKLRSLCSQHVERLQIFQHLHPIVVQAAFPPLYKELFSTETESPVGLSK
In short: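 Doxycycline-induced reporter activity in engineered CHO cells (TET-inducible ROR, RORE-LUC) was measured by luminescence after 16hr compound exposure at 37C.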

[19] = qHTS assay for cell viability of the p53RE-bla HCT-116 cell line (AID 743292); conditions: p53RE-bla HCT-116 viability, ATP luminescence, 16 h; series mostly up to 95 µM; also: nearly all actives have a fitted effect of over 55% in size
In short: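 After plating at 4,000 cells per well and a 5 h rest at 37 C, HCT-116 cells carrying p53RE-bla received test chemicals in DMSO. Sixteen hours later at 37 C, CellTiter-Glo was added and luminescence recorded following 30 min at room temperature.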

[20] = qHTS assay for environmental chemicals that activate the Aryl hydrocarbon Receptor (AhR) signaling pathway (AID 651777); conditions: 1A2-DRE human hepatoma cells, luciferase, 24 h; activation: stronger effect = higher value; also: nearly all actives have a fitted effect of over 15% in size
In short: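 Following a 24 hr incubation with test chemicals at 37 C and 5% CO2, 1A2-DRE human hepatoma cells received One-Glo reagent; after 30 min at room temperature, luciferase output reflected CYP1A2 induction via AhR.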

Compound | Potency [1] | outcome [2] | outcome [3] | Potency [4] | Potency [5] | Potency [6] | Potency [7] | Potency [8] | Potency [9] | Potency [10] | Potency [11] | max response [12] | outcome [13] | Potency [14] | max response [15] | max response [16] | Potency [17] | Potency [18] | Potency [19] | activation [20]
C=C(Cl)CCl | > 92 µM (inactive) | inactive | inactive | inactive | inactive | inactive | inactive | inactive | inactive | inactive | inactive | -8.31% | inactive | inactive | 4.21% | -0.897% (inactive) | inactive | inactive | inactive | 
CCBr | > 92 µM (inactive) | inactive | inactive | inactive | inactive | inactive | inactive | inactive | inactive | inactive | inactive | -3.72% | inactive | inactive | -5.59% | 2.77% (inactive) | inactive | inactive | inactive | 
Nc1ccc(Cc2ccc(N)cc2)cc1 | > 92 µM (inactive) | inactive | inactive | inactive | 25.1 µM (active) | inactive | inactive | inactive |  | inactive |  | 7.13% | inactive | inactive | -3.16% and 6.7% | -0.525% (inactive) and -18.2% (inactive) | inactive | inactive | inactive | 1.41% (inactive) and 1.54% (inactive)
O=[N+]([O-])c1ccc(Cl)cc1 | > 92 µM (inactive) | inactive | inactive |  | inactive | inactive | inactive | inactive | inactive | inactive | inactive | -17.3% and -9.79% | inactive | inactive | -1.92% and -4.79% | 5.21% (inactive) and -2.59% (inactive) | inactive | inactive |  | -0.207% (inactive) and 4.63% (inactive)
COc1cc(-c2ccc(N)c(OC)c2)ccc1N | > 92 µM (inactive) | inactive | inactive | inactive | 12.6 µM (active) | inactive | inactive | inactive | inactive | inactive | inactive | 8.08% and -9.67% | inactive | inactive | 0.0176% and -5.1% | -9.81% (inactive) and -21.9% (inactive) | inactive | inactive |  | 
N#CCCC#N | > 92 µM (inactive) | inactive | inactive | inactive | inactive | inactive | inactive | inactive | inactive | inactive | inactive | -20.2% | inactive | inactive | -8.53% | 23.2% (inactive) | inactive | inactive |  | 0.758% (inactive)
CCC(Cl)[N+](=O)[O-] (stereo not given) | > 92 µM (inactive) | inactive |  | inactive | inactive | inactive | inactive | inactive | inactive | inactive | inactive | -8.6% | inactive | inactive | -9.88% | -10.3% (inactive) | inactive | inactive | inactive | -0.0264% (inactive)
